Laboratory results taken from PubChem BioAssay (NCATS).
Values joined by “and” are separate entries in the source; they are usually repeats but may differ in a detail not shown here. Equal values may be shown once. Results filed as inconclusive are left out. Where a structure was tested more than once in an assay, its records may differ in their call. Active and inactive are the calls of the source. The call rests on the fitted dose curve; in most records, active means well fitted inhibition curve with a large enough effect; inconclusive means small, poorly fitted or top-dose-only effect; inactive means flat fitted curve, though single readings scatter.

How the values were obtained:
PC26 = test: qHTS profiling for inhibitors of Plasmodium falciparum proliferation (AID 504749); conditions: P. falciparum in erythrocytes, SYBR Green DNA, 72 h; series mostly up to 28.7 µM
Method in brief: (§1)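 Three-day growth assay of blood-stage parasites in erythrocytes (0.3% parasitemia, 2.5% hematocrit) at 37 C, 5% CO2, quantified by SYBR Green DNA staining after overnight detergent lysis.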

PC49 = test: as above; conditions: P. falciparum in erythrocytes, SYBR Green DNA, 72 h; series mostly up to 28.7 µM
Method in brief: as §1

SC27B = test: as above; conditions: P. falciparum in erythrocytes, SYBR Green DNA, 72 h; series mostly up to 28.7 µM
Method in brief: as §1

TAB109 = test: as above; conditions: P. falciparum in erythrocytes, SYBR Green DNA, 72 h; series mostly up to 28.7 µM
Method in brief: as §1

TAB113 = test: as above; conditions: P. falciparum in erythrocytes, SYBR Green DNA, 72 h; series mostly up to 28.7 µM
Method in brief: as §1

TAB165 = test: as above; conditions: P. falciparum in erythrocytes, SYBR Green DNA, 72 h; series mostly up to 28.7 µM
Method in brief: as §1

CRL-7250 = normal cell line; test: Cytotoxic Profiling of Annotated Libraries Using Quantitative High-Throughput Screening (AID 1296008); conditions: Five cell lines viability, CellTiter-Glo ATP luminescence, 48-72 h; max response: stronger effect = lower value; on max response: on the % scale 0 is the no-effect control and ±100 the full control effect
Method in brief: (§2)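 Cytotoxicity was measured as CellTiter-Glo ATP luminescence, read after 10 min at room temperature. Compound treatment of the cells lasted 48 or 72 hr at 37 degrees Celsius in a qHTS format.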

HaCat [1] = test: as above; conditions: Five cell lines viability, CellTiter-Glo ATP luminescence, 48-72 h; max response: stronger effect = lower value
Method in brief: as §2

KB-3-1 = test: as above; conditions: Five cell lines viability, CellTiter-Glo ATP luminescence, 48-72 h; max response: stronger effect = lower value
Method in brief: as §2

NIH3T3 = test: as above; conditions: Five cell lines viability, CellTiter-Glo ATP luminescence, 48-72 h; max response: stronger effect = lower value
Method in brief: as §2

HACAT [2] = test: qHTS assay to identify novel small-molecules to repurpose for Merkel cell carcinoma treatment (AID 1296009); conditions: MCC and control cell lines, CellTiter-Glo viability, 72 h; at 44.8 µM (top of the series) unless noted
Method in brief: (§3)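 After compound transfer in DMSO, plates were kept 72 hr at 37 degree celsius. Luminescent ATP signal from CellTiter-Glo served as viability measure, normalized against DMSO and no-cell controls.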

MCC-13 = test: as above; conditions: MCC and control cell lines, CellTiter-Glo viability, 72 h; series mostly up to 46 µM
Method in brief: as §3

MCC-26 = test: as above; conditions: MCC and control cell lines, CellTiter-Glo viability, 72 h; series mostly up to 46 µM
Method in brief: as §3

MKL-2 = test: as above; conditions: MCC and control cell lines, CellTiter-Glo viability, 72 h; series mostly up to 46 µM
Method in brief: as §3

UISO = test: as above; conditions: MCC and control cell lines, CellTiter-Glo viability, 72 h; series mostly up to 46 µM
Method in brief: as §3

HEK293 = test: Cytotoxic Profiling of Annotated Libraries Using Quantitative High-Throughput Screening (AID 1296008); conditions: Five cell lines viability, CellTiter-Glo ATP luminescence, 48-72 h; max response: stronger effect = lower value; on max response: on the % scale 0 is the no-effect control and ±100 the full control effect
Method in brief: as §2

MKL-1 = test: qHTS assay to identify novel small-molecules to repurpose for Merkel cell carcinoma treatment (AID 1296009); conditions: MCC and control cell lines, CellTiter-Glo viability, 72 h; series mostly up to 46 µM
Method in brief: as §3
Further: nearly all actives have a fitted effect of over 60% in size.
Potency means the concentration at half of the fitted maximal effect.

Clc1ccc(Nc2nnc(Cc3ccncc3)c3ccccc23)cc1
inactive: Potency (PC26) | Potency (PC49) | Potency (SC27B) | Potency (TAB109) | Potency (TAB113) | max response (CRL-7250) 1.53% and -11.9% and 0.195% | max response (HaCat [1]) -5.86% | outcome (HaCat [1]) | max response (KB-3-1) -8.03% and 60.3% | max response (NIH3T3) -1.18% and -1.64% | outcome (HACAT [2]) | Potency (MCC-13) | Potency (MCC-26) | Potency (UISO)
inactive and 13.3 µM (active): Potency (MKL-2)
active: Potency (TAB165) 12600 nM

COc1ccc(-c2ccc3c(N4CCOCC4)nc(N4C[C@@H](C)O[C@@H](C)C4)nc3n2)cc1CO
active: Potency (CRL-7250) 296 nM | Potency (HEK293) 662 nM | Potency (KB-3-1) 1660 nM | Potency (NIH3T3) 3720 nM
inactive: Potency (MKL-1)

Nc1ncnc2nc(-c3ccc(N4CCOCC4)nc3)cc(-c3cccc(Br)c3)c12
inactive: max response (CRL-7250) 0.286% | max response (HaCat [1]) 3.01% | outcome (KB-3-1) | max response (NIH3T3) 1.04% | Potency (MCC-13) | Potency (MCC-26) | Potency (MKL-1) | Potency (MKL-2) | Potency (UISO)

O=C(C1CC1)N1CC[C@@H](Cn2c(-c3ccc(-c4ccc5occc5c4)cc3)nc3cnccc32)C1
inactive: outcome (CRL-7250) | max response (HaCat [1]) -11.7% | max response (KB-3-1) 3.71% | max response (NIH3T3) 1.4% | Potency (MCC-13) | Potency (MCC-26) | Potency (MKL-1) | Potency (MKL-2) | Potency (UISO)

N#CC[C@H](C1CCCC1)n1cc(-c2ncnc3[nH]ccc23)cn1
inactive: max response (CRL-7250) -20.9% and 3.07% | max response (HaCat [1]) 0.777% | outcome (HaCat [1]) | outcome (HACAT [2]) | Potency (MCC-13) | Potency (MCC-26) | Potency (MKL-1) | Potency (MKL-2)

CCCCCCCc1ccc(CCc2cccc(O)c2C(=O)O)cc1
inactive: max response (CRL-7250) -0.808% | outcome (HaCat [1]) | outcome (HACAT [2]) | Potency (MCC-13) | Potency (MCC-26) | Potency (MKL-1) | Potency (MKL-2) | Potency (UISO)
